Bioassay records as filed in PubChem BioAssay.
An excerpt weighted towards active compounds, which were near 11% of everything screened.
HCV inhibitor: HCV inhibition | Huh7.5.1 HCVcc-Cre infection, luciferase reporter, 44 h | Potency, µM (highest dose often 41.8 µM), without a hit: top-dose activity change, negative = inhibition, most hits filed as inhibitors | actives 3.4% (n = 340,000) | AID 651820
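Luciferase read-out (15 sec integration) after a 15 min room-temperature substrate step quantifies HCVcc-Cre infection. Cells, 1,000 per well, had compound added 4 h post-plating, then virus at ~0.5 moi, and were cultured 44 h.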
Pf growth 48h: P. falciparum growth inhibition at 48 hours (one generation) | actives 5.9% (n = 310,000) | Potency, µM (top dose mostly 28.7 µM), without a hit: at the highest dose activity change, negative = inhibition, most hits filed as inhibitors | AID 504832 | P. falciparum luciferase growth in erythrocytes, 48 h
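Erythrocytes infected with P. falciparum carrying an integrated firefly luciferase reporter (2% hematocrit, 0.1% parasitemia final) were exposed to compounds in RPMI 1640 with 0.5% Albumax at 37 C, 5% CO2. Growth inhibition was scored as reduced luminescence.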
AmpC detergent: AmpC beta-lactamase inhibition with detergent present | actives 0.041% (n = 370,000) | P00811 | Potency, µM (top dose mostly 114 µM), inactives show at the highest dose activity change, negative = inhibition, hits mostly inhibitors | AmpC hydrolysis of nitrocefin, absorbance 480 nm, 0.01% Triton;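 further: 0% = no-compound wells and -100% = no-enzyme wells; nearly all actives have a fitted effect of over 25% in size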
Target sequence (P00811 whole entry, looked up): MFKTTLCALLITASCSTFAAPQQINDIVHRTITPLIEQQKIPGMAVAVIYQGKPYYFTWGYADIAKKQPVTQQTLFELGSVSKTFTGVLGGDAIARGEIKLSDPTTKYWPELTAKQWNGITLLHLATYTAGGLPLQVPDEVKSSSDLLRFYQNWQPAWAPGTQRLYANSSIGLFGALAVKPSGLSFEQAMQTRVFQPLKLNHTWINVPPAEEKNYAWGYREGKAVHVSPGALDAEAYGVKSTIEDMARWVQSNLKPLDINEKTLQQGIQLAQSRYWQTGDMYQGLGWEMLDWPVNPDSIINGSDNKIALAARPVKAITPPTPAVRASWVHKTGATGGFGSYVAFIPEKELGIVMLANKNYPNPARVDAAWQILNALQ
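20 mM phosphate pH 7.0 + 0.01% (detergent screen) or 0.0001% Triton X-100; 5.3 nM AmpC reagent; cpd preinc 15 min RT; nitrocefin (800 uM stock) to start; A480 q20 s × 4 min; Activity was normalised to no-enzyme and no-compound control wells.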
AMA1 RON2 block: disrupts binding of P. falciparum AMA1 to RON2 | AlphaScreen AMA1-biotinylated RON2 peptide binding | Potency, µM (series often up to 58.2 µM), for the others: at the top dose activity change, negative = inhibition, hits mostly inhibitors | actives 0.2% (n = 360,000) | AID 720542;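 further: 0% = vehicle wells and -100% = peptide control; nearly all actives have a fitted effect of over 45% in size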
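AMA1 (3D7) with his tag at 25 nM final met compounds first, then biotinylated RON2 peptide at 25 nM; detection used donor plus acceptor beads, 10 µg/mL apiece, read by AlphaScreen after 30 min at room temperature.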
Pf growth 96h: P. falciparum growth inhibition at 96 hours | Potency, µM (top dose mostly 28.7 µM), without a hit: top-dose activity change, negative = inhibition, usual class: inhibitors | P. falciparum luciferase reporter growth, 96 h | AID 504834 | actives 6.9% (n = 320,000)
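Two-generation exposure (96 h) targets delayed-death phenotype. Reporter parasites carrying integrated firefly luciferase, in red cells at 2% hematocrit and 0.05% parasitemia final, kept at 37 C, 5% CO2; luminescence loss indicates inhibition.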
AmpC inh no detg: blocks E. coli AmpC beta-lactamase in detergent-free assay; P00811; AmpC nitrocefin hydrolysis, absorbance 480 nm, 0.0001% Triton; Potency, µM (series often up to 57.1 µM), for inactives: at the top dose activity change, negative = inhibition, hits mostly inhibitors; actives 0.52% (n = 330,000);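 further: plate controls were no compound for no effect and no enzyme for full effect; nearly all actives have a fitted effect of over 20% in size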
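AmpC (5.3 nM in the dispensed reagent) in 20 mM phosphate pH 7.0 with 0.01% (detergent screen) or 0.0001% Triton X-100 was preincubated with compounds for 15 min at room temperature. Nitrocefin was then added from an 800 uM solution, and hydrolysis was followed at 480 nm.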
An asterisk follows results filed as active; [ ] = another dose, or the depositor's remark. The call rests on the fitted dose curve; in most records, active means well fitted curve in the direction sought with a large enough effect; inconclusive means small, poorly fitted or top-dose-only effect, or another doubt; inactive means no such curve, though single readings can be large; an effect the other way counts as inactive or inconclusive. Unless noted, on the % scale 0 is the no-effect control and ±100 the full control effect; potency means the concentration at half of the fitted maximal effect.

Results for Cc1cc(C)cc(OCC(=O)N2CCC(c3nc4ccccc4o3)CC2)c1 ?
AmpC detergent: -2%

What do the screens show for `CCOc1ccccc1CNC(=O)C(C)n1nc(C)c2c(C)n(-c3ccccc3)nc2c1=O` (stereo not drawn)?
HCV inhibitor: 6.3µM*; Pf growth 48h: -19%; AmpC detergent: 1%; AMA1 RON2 block: -1%; Pf growth 96h: inconclusive; AmpC inh no detg: -1%

How did CNc1cccnc1C=NNC(N)=S do in these assays?
HCV inhibitor: 3.5µM*; AMA1 RON2 block: -2%

What do the screens show for `CCOC(=O)c1c(NC(=O)CSc2cn(CCNC(=O)c3ccccc3OC)c3ccccc23)sc2c1CCCC2`?
AmpC detergent: 4%

How did COc1ccccc1CNC(=O)CSc1nc(-c2ccccc2)cn1N do in these assays?
HCV inhibitor: -22%; Pf growth 48h: 0%; AmpC detergent: -8%; AMA1 RON2 block: -1%; AmpC inh no detg: -17%

How did COc1cc(C(=O)Nc2cccc(NC(=O)c3ccccc3)c2)cc(OC)c1OC do in these assays?
HCV inhibitor: inconclusive; Pf growth 48h: inconclusive; AmpC detergent: -4%; AMA1 RON2 block: 0%; Pf growth 96h: inconclusive; AmpC inh no detg: -13%

What do the screens show for `CNC(=S)N(CCc1ccc(OC)c(OC)c1)Cc1cc2c(C)cc(C)cc2[nH]c1=O`?
HCV inhibitor: 0%; Pf growth 48h: inconclusive; AmpC detergent: -4%; AMA1 RON2 block: 2%; Pf growth 96h: 12µM*; AmpC inh no detg: -4%

Results for COC(=O)c1ccccc1NC(=O)COC(=O)c1ccc(C)c(NC(=O)c2ccco2)c1 ?
HCV inhibitor: inconclusive; Pf growth 48h: 2.3µM*; AmpC detergent: -19%; AMA1 RON2 block: -4%; Pf growth 96h: 2.3µM*; AmpC inh no detg: -27%

What do the screens show for `COc1ccc(S(=O)(=O)NNC(=O)c2cc3cc4ccccc4nc3s2)cc1`?
HCV inhibitor: 5%; Pf growth 48h: inconclusive; AmpC detergent: -11%; AMA1 RON2 block: 34%; Pf growth 96h: -2%; AmpC inh no detg: -37%

What do the screens show for `CCOc1cc2[nH]c(=S)n(Cc3ccc(C(=O)O)cc3)c(=O)c2cc1OCC`?
HCV inhibitor: 18%; Pf growth 48h: 26%; AmpC detergent: 1%; AMA1 RON2 block: 101%; Pf growth 96h: 9.3µM*; AmpC inh no detg: -24%

Results for CC1(C)Cc2c(cnn2-c2ccccc2)C(NC(=O)c2ccoc2)C1 (stereo not drawn) ?
HCV inhibitor: -6%; Pf growth 48h: 10µM*; AmpC detergent: 0%; AMA1 RON2 block: -11%; Pf growth 96h: inconclusive; AmpC inh no detg: 13%

What do the screens show for `CCc1ccc(NC(=O)CSc2ccc3nnc(CCNS(=O)(=O)c4ccc(OC)cc4)n3n2)cc1`?
AmpC detergent: 1%

What do the screens show for `O=C(N/N=C/c1ccc(OC2CSC2)cc1)c1ccccc1`?
HCV inhibitor: -23%; Pf growth 48h: 12µM*; AmpC detergent: -13%; AMA1 RON2 block: -1%; Pf growth 96h: inconclusive; AmpC inh no detg: -33%

What do the screens show for `CCOC(=O)c1c(NC(C)=O)sc2c1CCN(Cc1ccccc1)C2`?
HCV inhibitor: inconclusive; Pf growth 48h: 43%; AmpC detergent: -6%; AMA1 RON2 block: 1%; Pf growth 96h: inconclusive; AmpC inh no detg: 54%

Results for Cn1cccc1-c1cc2n(n1)CCC(=O)N2CCCC(=O)NCc1ccc(F)cc1 ?
AmpC detergent: 21%
